Measured values from PubChem BioAssay (NCATS).
Inconclusive results are not listed. A number with no mark means an inactive call. Active and inactive are the calls of the source. The call rests on the fitted dose curve; in most records, active means well fitted inhibition curve with a large enough effect; inconclusive means small, poorly fitted or top-dose-only effect; inactive means flat fitted curve, though single readings scatter.

Key:
[1] = test system: HEK293; experiment: Cytotoxic Profiling of Annotated Libraries Using Quantitative High-Throughput Screening (AID 1296008); details: Five cell lines viability, CellTiter-Glo ATP luminescence, 48-72 h; max response: stronger effect = lower value; further: nearly all actives have a fitted effect of over 60% in size
Outline: (§1)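 Cells exposed to compounds for 48 or 72 hr at 37 degrees Celsius. Viability read as ATP-coupled luminescence with CellTiter-Glo after 10 min at room temperature.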

[2] = test system: HaCat; experiment: as above; details: Five cell lines viability, CellTiter-Glo ATP luminescence, 48-72 h; max response: stronger effect = lower value
Outline: as §1
On the % scale 0 is the no-effect control and ±100 the full control effect; potency means the concentration at half of the fitted maximal effect.

Row | Structure (SMILES) | Potency [1] | max response [2] [%] | Potency [2]
1 | CC(=O)N1CCN(CCOc2ccc(C3CCN(C4=Nn5c(nnc5C(F)(F)F)CC4)CC3)cc2)CC1 | 9.2 µM (active) | -1.46 | –
2 | CC(C)C[C@H](C(=O)O)c1cc(-c2ccc(C(F)(F)F)cc2)cc(-c2ccc(C(F)(F)F)cc2)c1 | 10.3 µM (active) | 1.64 | –
3 | Nc1nc(Nc2ccc3c(c2)CCC(N2CCCC2)CC3)nn1-c1cc2c(nn1)-c1ccccc1CCC2 (stereo not given) | 8.2 µM (active) | – | –
4 | CC(C)(C)c1ccc(NC(=O)N2CCN(c3ncccc3Cl)CC2)cc1 | 11.6 µM (active) | 4.52 | –
5 | C[C@H](Oc1cc(-c2cnn(C3CCNCC3)c2)cnc1N)c1c(Cl)ccc(F)c1Cl | 9.2 µM (active) | – | –
6 | C[C@@H]1COCCN1c1cc(=O)n2c(n1)N(Cc1cncc(Cl)c1)[C@H](C(F)(F)F)CC2 | 4.17 µM (active) | -6.64 | –
7 | CN(C)CCCn1cc(C2=C(c3c[nH]c4ccccc34)C(=O)NC2=O)c2ccccc21 | 14.6 µM (active) | -0.893 | –
8 | CC1CCCC(O)CC(=O)c2c(O)cc(O)cc2CC(=O)O1 (stereo not given) | 8.05 µM (active) | – | –
9 | COC1CCN(c2cccc(-c3cc(NC(C)=O)nc(-n4nc(C)cc4C)n3)n2)CC1 | 9.2 µM (active) | -6.53 | –
10 | O=C(Nc1ccc2[nH]nc(-c3ccncc3)c2c1)[C@@H]1CCN(CC(=O)N2CCN(c3ccc(-c4ncccn4)cc3)CC2)C1 | 10.3 µM (active) | – | –
11 | CC(C)CC(=O)c1c(O)cc2c(c1O)C(CC(C)C)C1=C(O2)C(C)(C)C(=O)C(C)(C)C1=O (stereo not given) | 5.63 µM (active) | – | –
12 | COc1ccc(C#Cc2ccc(C(=O)N3CCC[C@@H](O)C3)c(F)c2)cc1 | 13 µM (active) | -33.7 | –
13 | C=C1CC2OC(=O)C(COC)C2C(OC(=O)/C(C)=C\C)CC2(C)OC1=CC2=O (stereo not given) | 4.53 µM (active) | -10.4 | –
14 | Cc1nc(NC(=O)N2CCC[C@H]2C(N)=O)sc1-c1ccnc(C(C)(C)C(F)(F)F)c1 | 16.4 µM (active) | – | 3.66 µM (active)
15 | C=C1C(=O)O[C@@H]2[C@H]1CC[C@H](C)C(CCC(=O)O)C2(C)O (stereo not given in full) | 23.1 µM (active) | – | –
16 | COc1ccc2nc(-c3cc(OC)c(OC)c(OC)c3)cc(C(=O)NCC(=O)Nc3ccc(C(C)=O)cc3)c2c1 | 7.31 µM (active) | -18 | –

Row | Structure (SMILES) | Potency [1] | max response [2] [%] | Potency [2]
17 | O=C(CN1C2=NCCN2c2ccccc21)c1ccc(-c2ccccc2)cc1 | 18.4 µM (active) | – | 16.4 µM (active)
18 | Cc1cc(N2CCOCC2)ccc1Nc1nc(NC2CCCCC2)c2[nH]cnc2n1 | 0.326 µM (active) | – | –
19 | CN(C)CC1CCn2c(c(C3=C(c4cn(C)c5ccccc45)C(=O)NC3=O)c3ccccc32)C1 (stereo not given) | 8.2 µM (active) | – | 20.6 µM (active)
20 | N#Cc1cnc2c(Cl)cc(NCc3cn(CCN4CCCCCC4)nn3)cc2c1Nc1ccc(F)c(Cl)c1 | 18.4 µM (active) | – | –
21 | NCC1CCN(c2nccc(-c3ccc4ccccc4c3)n2)CC1 | 11.6 µM (active) | – | 6.51 µM (active)
22 | Cc1ccc(C)c(-c2cc(C(F)(F)F)nn2-c2ccc(S(N)(=O)=O)cc2)c1 | 5.17 µM (active) | 3.66 | –
23 | CC(C)(C[C@@](O)(Cc1cc2ccncc2[nH]1)C(F)(F)F)c1cc(F)ccc1O | 11.6 µM (active) | -2.9 | –
24 | Cc1cc(F)c(C(=O)Nc2cccc(-c3nncn3C(C)C)n2)cc1-n1cnc(C2CC2)c1 | 10 µM (active) | – | –
25 | CN(C)CCN(Cc1ccccc1)C(=O)c1cc(-c2ccc(F)cc2)n2nc(C(C)(C)C)cc2n1 | 14.6 µM (active) | -107 | –
26 | CCN1CCN(Cc2ccc(NC(=O)c3ccc(C)c(Oc4ncnc5[nH]c(C)cc45)c3)cc2C(F)(F)F)CC1 | 13 µM (active) | – | –
27 | C=C1CC(=O)C2OC2(C)CC2OC(=O)C(=C)C2C(O)C1OC(=O)/C(C)=C\C (stereo not given) | 6.4 µM (active) | – | –
28 | CC(C)(C)c1ccc(-c2nc3c(N4CCN(Cc5ccc6nccnc6c5)CC4)cccc3[nH]2)cc1 | 4.11 µM (active) | -27.9 | –
29 | C=C(C)C(=O)OC1CC(CO)CCC/C(CO)=C/C2OC(=O)C(=C)C21 (stereo not given) | 7.18 µM (active) | 1.02 | –
30 | CC(C)NC(=O)COc1cccc(-c2nc(Nc3ccc4[nH]ncc4c3)c3ccccc3n2)c1 | 5.8 µM (active) | -3.54 | –
31 | CCCc1cc(C)[nH]c(=O)c1CNC(=O)c1cc(-c2ccc(N3CCN(C(C)C)CC3)nc2)cc2c1cnn2C(C)C | 11.6 µM (active) | – | –
